PPARg SRC-2 ag = promotes SRC-2 coactivator recruitment by human PPARgamma; P37231; PPARgamma LBD-SRC-2 recruitment, biochemical; activation, % at 8 µM; 200,000 tested, 0.34% active; in the data active = activation above about 22%;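 also: 0% = vehicle and 100% = reference agonist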
Target sequence (P37231 whole entry, looked up, the tested form may be a part): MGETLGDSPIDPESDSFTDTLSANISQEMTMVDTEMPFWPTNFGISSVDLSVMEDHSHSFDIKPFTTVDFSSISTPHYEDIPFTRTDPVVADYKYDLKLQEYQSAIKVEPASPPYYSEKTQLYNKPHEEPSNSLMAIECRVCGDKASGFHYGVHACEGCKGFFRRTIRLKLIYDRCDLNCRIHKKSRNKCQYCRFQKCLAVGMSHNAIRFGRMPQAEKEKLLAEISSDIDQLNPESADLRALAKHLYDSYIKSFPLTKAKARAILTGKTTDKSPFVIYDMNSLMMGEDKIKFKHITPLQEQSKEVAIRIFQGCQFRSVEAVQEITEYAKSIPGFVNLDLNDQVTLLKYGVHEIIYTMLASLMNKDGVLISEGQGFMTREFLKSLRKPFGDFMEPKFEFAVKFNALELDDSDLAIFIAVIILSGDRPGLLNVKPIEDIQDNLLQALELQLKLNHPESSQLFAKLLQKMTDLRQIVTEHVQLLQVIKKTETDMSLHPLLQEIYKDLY
PPARg SRC1 recr = PPARgamma-driven SRC-1 recruitment agonism. AID 631. activation, % at 8 µM. P37231. 200,000 tested, 0.41% active. PPARgamma-SRC-1 coactivator recruitment biochemical assay; in the data active = activation above about 19%;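 also: 0% = DMSO and 100% = reference agonist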
SRC2 TRFRET art = TR-FRET artefact, counter-screen to PPARgamma/SRC-2 agonist assay; hits give high values; 200,000 tested, 0.4% active; TR-FRET ratio at 8 µM; AID 1049
PPARg SRC-3 ag = promotes SRC-3 coactivator recruitment by human PPARgamma | AID 731 | P37231 | 200,000 tested, 0.26% active | biochemical PPARgamma/SRC-3 coactivator recruitment assay | activation, % at 8 µM; in the data active = activation above about 23%;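 also: 0% = DMSO and 100% = reference agonist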
SRC1 TRFRET art = flags TR-FRET format artefacts in PPARgamma SRC-1 recruitment agonist screen. TR-FRET detection artefact counter-screen, emission ratio; hits give high values. 99,000 tested, 0.34% active. TR-FRET ratio at 8 µM; in the data active = TR-FRET ratio above about 2300
SRC3 TRFRET art = counter-screen for PPARgamma SRC-3 recruitment agonists: TR-FRET artefact; PPARgamma/SRC-3 format; hits give high values; TR-FRET ratio at 8 µM; 99,000 tested, 0.39% active; AID 1048
Active calls of the source: *; / = no result shown. Compounds with a hit are over-represented: about 0.9% of the library has one in this group of screens. Rule as the data show it, unless noted: active = TR-FRET ratio above about 2000; inactive = the rest.

SMILES	PPARg SRC-2 ag	PPARg SRC1 recr	SRC2 TRFRET art	PPARg SRC-3 ag	SRC1 TRFRET art	SRC3 TRFRET art
O=C(CSc1ncccc1-c1nc2ccccc2[nH]1)N1CCc2ccccc21	-8	5	2650*	2	2802*	3407*
Cc1cc2c(cc(C(=O)OC(C(=O)NCc3ccco3)C(C)C)n2C)o1 (stereo unspecified)	10	-4	1764	1	/	/
Cc1c(Br)c([N+](=O)[O-])nn1CC(=O)Nc1cccc2nonc12	3	-1	1661	2	1710	1406
O=C(CSc1nnc(-c2ccco2)n1-c1ccccc1)N1CCc2ccccc21	2	13	1562	6	/	/
O=C(COC(=O)C1CCN(S(=O)(=O)c2cccs2)CC1)c1cc2ccccc2o1	7	-3	2135*	0	/	/
O=C1COc2ccc(C(=O)COC(=O)C3CCN(S(=O)(=O)c4cccs4)CC3)cc2N1	12	10	1626	17	/	/
Cn1c(SCC(=O)Nc2cccc(Br)c2)nnc1-c1cc2ccccc2o1	-6	31*	1713	4	/	/
Cc1ccc(OCCn2cc(C(=S)N3CCCC3)c3ccccc32)cc1C	2	16	2180*	9	/	/
CCOc1ccccc1NC(=O)CSc1ncnc2c1oc1ccccc12	6	11	1627	0	/	/
CC(C)(C)C1CCc2c(sc(NC(=O)CSc3nnc(-c4ccccc4)o3)c2C#N)C1 (stereo unspecified)	-2	3	1982*	4	2157	1823
Cc1sc2nc3c(SC(C)C(=O)O)cc(C(=O)c4ccccc4O)cn3c(=O)c2c1C (stereo unspecified)	-9	4	1417	33*	1751	1694
N#CC(c1nc2ccccc2nc1N1CCCC1)S(=O)(=O)c1ccccc1 (stereo unspecified)	-6	10	1401	-8	/	/
COc1cc(C(C)=O)ccc1OC(=O)c1cc2cccc(OC)c2oc1=O	-6	-4	1476	-1	1600	1467
Cc1ccc2c(c1)sc(=NC(=O)c1cccs1)n2C	-1	7	1499	6	2965*	3246*
O=C(OCC(=O)N1CCc2ccccc2C1)c1cccs1	-4	-8	1398	2	1882	1440
CCOc1cc(CNc2ccc(N3CCCCC3)cc2)cc(Br)c1OCC(=O)NC(C)(C)C	5	0	1719	4	2032	1695
COc1ccc(-n2c(O)c(/C=N/NS(=O)(=O)c3cccc([N+](=O)[O-])c3)c3ccccc3c2=O)cc1OC	-5	22*	1428	6	1942	1532
CCOC(=O)c1cc(-c2ccc3c(c2)OCO3)nc2onc(C)c12	10	2	1971*	-4	/	/
CC(C)N(C(=O)Cn1cc(SCC(=O)NCC2CCCO2)c2ccccc21)C(C)C (stereo unspecified)	1	1	1473	2	1859	1645
CC(=O)Nc1ccc(C(=O)Nc2nc(-c3ccccn3)cs2)cc1	2	7	1977*	-1	1947	1655
CCOC(=O)c1ccc(NC2=CC(=O)CC(c3ccco3)C2)cc1 (stereo unspecified)	15	7	2006*	2	2177	1806
Cc1ccc(-c2cc(C(=O)NCc3cnn(C)c3C)c3cc(Br)ccc3n2)cc1	19	14	2130*	22	/	/
COc1cccc(NC(=O)COC(=O)c2ccc(F)cc2F)c1	-1	-6	1356	0	1458	1348
COC(=O)c1c(NC(NC(=O)c2ccccc2)(C(F)(F)F)C(F)(F)F)sc2c1CCN(C)C2	8	10	1983*	0	2058	1622
CCN(CC)c1ccc(C=Nc2ccccc2)c(O)c1	6	-4	1517	10	/	/
SMILES	PPARg SRC-2 ag	PPARg SRC1 recr	SRC2 TRFRET art	PPARg SRC-3 ag	SRC1 TRFRET art	SRC3 TRFRET art
c1coc(-c2nnc3sc(Cc4cccs4)nn23)c1	6	5	1707	0	/	/
CC1CCN(S(=O)(=O)c2ccc3c(c2)oc(=O)n3CC(=O)N2c3ccccc3CC2C)CC1 (stereo unspecified)	16	10	2000*	9	/	/
O=C(O)c1ccc2c3c(cccc13)C(=O)N(c1ccccc1)C2=O	-4	5	1684	-5	1776	1701
Cc1onc(-c2ccccc2Cl)c1C(=O)Nc1nn[nH]n1	5	0	1475	-5	1628	1461
CCOC(=O)C1CCCN(S(=O)(=O)c2cc(Br)cc3c2N(C(=O)C2CC2)CC3)C1 (stereo unspecified)	6	26*	1794	-1	2266	1570
CC1CN(CC(=O)Nc2cc(S(=O)(=O)N3CCCC3)ccc2Cl)CC(C)O1 (stereo unspecified)	6	5	2051*	3	2155	1789
CCC1/C(=N\O)CC(c2ccco2)NC1c1ccco1 (stereo unspecified)	1	6	1686	7	/	/

Bioassay records from PubChem BioAssay.
